What was measured:
Experiment in all cases: log2 ratio of Biotin-Ahx-Ub-VS probe labelling (fragment/DMSO); higher = less target engagement (more negative = stronger competition), active = hit call of the paper (q ≤ 0.05, log2 ratio ≤ -1)
Settings in all cases: compound concentration: 200 uM; treatment time: 3 h
OTUD6B = biological target: T1, OTUD6B (UniProt Q8N6M0)
T1 sequence (whole entry): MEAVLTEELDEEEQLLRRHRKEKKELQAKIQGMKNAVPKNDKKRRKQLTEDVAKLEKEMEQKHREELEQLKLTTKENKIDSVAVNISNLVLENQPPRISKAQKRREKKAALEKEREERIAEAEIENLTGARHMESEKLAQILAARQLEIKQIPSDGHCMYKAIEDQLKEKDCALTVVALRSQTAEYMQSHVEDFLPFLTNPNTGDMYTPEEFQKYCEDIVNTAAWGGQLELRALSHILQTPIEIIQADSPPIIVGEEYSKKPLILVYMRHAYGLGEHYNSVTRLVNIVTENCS
In short: (§1)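 Lysate from HEK293T cells, 495 µg per sample in Tris/CHAPS/IGEPAL buffer with protease inhibitors, was treated for 3 h in triplicate with fragment at 200 µM or vehicle. Biotin-Ahx-Ub-VS was next added at 0.5 µM final for 1 h. The labelled DUBs were enriched with NeutrAvidin, digested with LysC and trypsin, and run by diaPASEF LC-MS/MS, with values given as average log2 fragment/vehicle ratios by unpaired t-test on global-median-normalised Spectronaut quantities of proteins with ≥2 unique peptides.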

OTUD7B = biological target: T2, OTUD7B (UniProt Q6GQQ9)
T2 sequence (whole entry): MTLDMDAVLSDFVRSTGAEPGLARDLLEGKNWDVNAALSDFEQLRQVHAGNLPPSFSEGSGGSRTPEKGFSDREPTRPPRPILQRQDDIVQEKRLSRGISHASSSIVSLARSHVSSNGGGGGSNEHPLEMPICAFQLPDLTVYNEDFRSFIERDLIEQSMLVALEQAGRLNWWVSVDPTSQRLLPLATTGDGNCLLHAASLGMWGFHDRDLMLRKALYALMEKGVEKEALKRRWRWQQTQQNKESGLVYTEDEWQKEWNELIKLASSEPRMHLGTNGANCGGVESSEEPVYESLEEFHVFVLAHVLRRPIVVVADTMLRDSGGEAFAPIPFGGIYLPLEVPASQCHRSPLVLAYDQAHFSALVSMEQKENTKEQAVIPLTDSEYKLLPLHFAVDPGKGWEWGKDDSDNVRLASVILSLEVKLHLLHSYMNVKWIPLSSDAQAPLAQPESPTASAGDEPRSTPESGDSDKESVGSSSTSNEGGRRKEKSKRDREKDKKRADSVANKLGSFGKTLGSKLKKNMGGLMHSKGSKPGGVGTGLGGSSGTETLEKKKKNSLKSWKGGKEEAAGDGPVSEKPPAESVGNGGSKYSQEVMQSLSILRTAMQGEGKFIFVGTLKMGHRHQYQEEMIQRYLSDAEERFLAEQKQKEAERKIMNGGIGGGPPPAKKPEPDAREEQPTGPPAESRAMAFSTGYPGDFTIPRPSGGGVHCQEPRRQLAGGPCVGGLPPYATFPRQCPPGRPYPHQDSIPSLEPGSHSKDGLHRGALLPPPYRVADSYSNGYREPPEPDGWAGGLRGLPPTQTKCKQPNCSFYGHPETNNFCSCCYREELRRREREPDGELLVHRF
In short: as §1

PRPF8 = PRPF8 (UniProt Q6P2Q9)
In short: as §1

PSMD7 = biological target: T3, PSMD7 (UniProt P51665)
T3 sequence (whole entry): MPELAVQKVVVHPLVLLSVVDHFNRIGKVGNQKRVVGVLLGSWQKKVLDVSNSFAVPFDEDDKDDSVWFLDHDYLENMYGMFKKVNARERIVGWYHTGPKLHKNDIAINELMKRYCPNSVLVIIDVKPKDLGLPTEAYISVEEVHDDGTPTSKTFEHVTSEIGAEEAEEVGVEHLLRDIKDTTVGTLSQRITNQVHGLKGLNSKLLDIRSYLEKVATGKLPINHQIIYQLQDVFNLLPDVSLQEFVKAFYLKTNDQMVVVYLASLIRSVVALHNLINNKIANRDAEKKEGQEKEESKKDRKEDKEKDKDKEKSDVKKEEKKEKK
In short: as §1

UCHL1 = UCHL1 (UniProt P09936)
In short: as §1

UCHL3 = biological target: T4, UCHL3 (UniProt P15374)
T4 sequence (whole entry): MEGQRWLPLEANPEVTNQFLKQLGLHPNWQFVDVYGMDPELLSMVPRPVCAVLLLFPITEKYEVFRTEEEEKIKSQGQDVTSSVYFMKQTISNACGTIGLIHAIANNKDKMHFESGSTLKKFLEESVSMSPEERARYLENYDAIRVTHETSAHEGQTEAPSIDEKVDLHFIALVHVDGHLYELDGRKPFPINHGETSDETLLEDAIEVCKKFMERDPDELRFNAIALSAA
In short: as §1

UCHL5 = biological target: T5, UCHL5 (UniProt Q9Y5K5)
T5 sequence (whole entry): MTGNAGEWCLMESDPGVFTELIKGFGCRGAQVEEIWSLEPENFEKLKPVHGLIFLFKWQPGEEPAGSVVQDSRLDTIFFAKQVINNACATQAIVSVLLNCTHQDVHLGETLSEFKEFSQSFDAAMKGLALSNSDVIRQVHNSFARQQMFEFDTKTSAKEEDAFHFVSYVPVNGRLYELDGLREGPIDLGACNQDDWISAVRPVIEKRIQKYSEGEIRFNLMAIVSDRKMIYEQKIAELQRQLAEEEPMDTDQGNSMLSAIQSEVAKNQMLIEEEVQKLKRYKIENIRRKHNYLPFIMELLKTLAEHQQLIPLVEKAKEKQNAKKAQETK
In short: as §1

USP10 = USP10 (UniProt Q14694)
In short: as §1

USP15 = biological target: T6, USP15 (UniProt Q9Y4E8)
T6 sequence (whole entry): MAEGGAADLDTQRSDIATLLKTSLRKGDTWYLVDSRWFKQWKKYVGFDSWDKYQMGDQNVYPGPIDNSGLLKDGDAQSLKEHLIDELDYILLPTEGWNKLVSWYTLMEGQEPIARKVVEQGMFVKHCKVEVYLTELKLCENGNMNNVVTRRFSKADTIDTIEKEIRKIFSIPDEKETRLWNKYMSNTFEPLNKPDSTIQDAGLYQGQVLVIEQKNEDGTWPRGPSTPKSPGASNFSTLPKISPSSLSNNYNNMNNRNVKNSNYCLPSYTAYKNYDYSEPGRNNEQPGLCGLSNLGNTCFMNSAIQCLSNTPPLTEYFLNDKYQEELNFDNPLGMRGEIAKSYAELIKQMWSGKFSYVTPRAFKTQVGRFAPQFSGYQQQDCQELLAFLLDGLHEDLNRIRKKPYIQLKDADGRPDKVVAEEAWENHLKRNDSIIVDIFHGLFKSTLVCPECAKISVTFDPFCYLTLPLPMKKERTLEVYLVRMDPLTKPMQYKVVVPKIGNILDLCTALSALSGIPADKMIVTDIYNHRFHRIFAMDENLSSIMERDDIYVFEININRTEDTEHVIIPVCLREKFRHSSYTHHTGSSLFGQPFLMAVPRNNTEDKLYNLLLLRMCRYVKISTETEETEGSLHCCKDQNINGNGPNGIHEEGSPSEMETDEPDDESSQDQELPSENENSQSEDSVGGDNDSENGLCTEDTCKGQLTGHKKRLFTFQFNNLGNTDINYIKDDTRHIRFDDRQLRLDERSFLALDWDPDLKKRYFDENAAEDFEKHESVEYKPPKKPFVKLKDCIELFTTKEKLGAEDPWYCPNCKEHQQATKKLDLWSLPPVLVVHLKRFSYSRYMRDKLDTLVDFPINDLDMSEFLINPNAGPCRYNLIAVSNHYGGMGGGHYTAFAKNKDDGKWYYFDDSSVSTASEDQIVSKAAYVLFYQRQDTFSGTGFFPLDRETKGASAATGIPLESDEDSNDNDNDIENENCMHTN
In short: as §1

USP16 = USP16 (UniProt Q9Y5T5)
In short: as §1

Measured: log2 ratio of Biotin-Ahx-Ub-VS probe labelling

Sequence of USP16 (Q9Y5T5 whole entry, looked up): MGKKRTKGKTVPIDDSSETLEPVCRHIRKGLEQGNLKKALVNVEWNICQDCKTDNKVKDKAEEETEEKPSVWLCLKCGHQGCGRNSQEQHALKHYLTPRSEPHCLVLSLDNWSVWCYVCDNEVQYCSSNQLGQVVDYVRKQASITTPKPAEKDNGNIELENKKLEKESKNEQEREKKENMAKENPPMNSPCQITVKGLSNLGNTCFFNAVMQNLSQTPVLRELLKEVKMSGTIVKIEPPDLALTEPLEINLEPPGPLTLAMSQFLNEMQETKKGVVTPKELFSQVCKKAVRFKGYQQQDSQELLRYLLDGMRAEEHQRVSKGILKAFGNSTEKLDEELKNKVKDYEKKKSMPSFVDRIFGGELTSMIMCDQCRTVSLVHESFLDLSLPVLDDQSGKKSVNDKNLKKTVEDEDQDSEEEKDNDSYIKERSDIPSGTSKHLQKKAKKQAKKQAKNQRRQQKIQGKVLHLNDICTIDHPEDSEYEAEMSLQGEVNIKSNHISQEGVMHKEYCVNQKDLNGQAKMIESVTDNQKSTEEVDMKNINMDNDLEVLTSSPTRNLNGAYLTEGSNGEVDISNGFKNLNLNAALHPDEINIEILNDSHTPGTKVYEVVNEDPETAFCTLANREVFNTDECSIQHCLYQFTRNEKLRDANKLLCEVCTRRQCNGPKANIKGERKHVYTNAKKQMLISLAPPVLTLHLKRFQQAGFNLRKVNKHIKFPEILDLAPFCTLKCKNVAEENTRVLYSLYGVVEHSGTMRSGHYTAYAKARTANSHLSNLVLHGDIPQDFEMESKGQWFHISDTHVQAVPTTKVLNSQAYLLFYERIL
Sequence of UCHL1 (P09936 whole entry, looked up): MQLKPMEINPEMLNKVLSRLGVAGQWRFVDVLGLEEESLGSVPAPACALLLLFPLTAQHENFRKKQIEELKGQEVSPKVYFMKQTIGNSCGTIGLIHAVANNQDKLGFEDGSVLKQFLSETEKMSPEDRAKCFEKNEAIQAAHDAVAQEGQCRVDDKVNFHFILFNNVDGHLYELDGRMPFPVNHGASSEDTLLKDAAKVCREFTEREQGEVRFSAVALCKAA
Sequence of USP10 (Q14694 whole entry): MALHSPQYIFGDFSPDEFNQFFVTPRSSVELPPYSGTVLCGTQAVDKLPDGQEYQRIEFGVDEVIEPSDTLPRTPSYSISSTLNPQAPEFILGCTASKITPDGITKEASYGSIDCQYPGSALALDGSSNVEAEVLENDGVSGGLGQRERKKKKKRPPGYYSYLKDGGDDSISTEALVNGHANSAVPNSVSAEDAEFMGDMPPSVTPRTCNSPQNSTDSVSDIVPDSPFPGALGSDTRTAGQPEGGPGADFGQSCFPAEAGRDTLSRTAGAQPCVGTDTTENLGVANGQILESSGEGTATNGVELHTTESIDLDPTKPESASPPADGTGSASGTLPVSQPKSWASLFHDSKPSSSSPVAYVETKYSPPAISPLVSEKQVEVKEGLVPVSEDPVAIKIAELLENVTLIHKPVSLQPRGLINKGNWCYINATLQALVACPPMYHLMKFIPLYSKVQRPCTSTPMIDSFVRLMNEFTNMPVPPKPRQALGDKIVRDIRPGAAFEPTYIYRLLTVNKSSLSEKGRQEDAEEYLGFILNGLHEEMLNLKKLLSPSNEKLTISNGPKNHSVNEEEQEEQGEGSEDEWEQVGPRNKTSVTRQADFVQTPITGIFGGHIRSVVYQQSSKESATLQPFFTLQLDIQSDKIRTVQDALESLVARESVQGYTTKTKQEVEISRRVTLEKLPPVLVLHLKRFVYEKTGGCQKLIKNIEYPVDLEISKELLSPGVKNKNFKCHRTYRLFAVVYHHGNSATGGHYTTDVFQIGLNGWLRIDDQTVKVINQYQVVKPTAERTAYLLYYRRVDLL

Cc1cnc2[nH]cc(CCNC(=O)CCl)c2c1
inactive: OTUD6B 0.00839 | OTUD7B -0.562 | PRPF8 -0.0916 | PSMD7 -0.297 | UCHL1 -0.85 | UCHL3 0.0619 | UCHL5 -0.065 | USP10 -0.0977 | USP15 -0.336 | USP16 0.0147
